Compound activity: PubChem, National Center for Advancing Translational Sciences (NCATS)
Hits are enriched below; roughly 11% of the tested compounds scored in any of these assays.
HPGD inh – qHTS Assay for Inhibitors of HPGD (15-Hydroxyprostaglandin Dehydrogenase). Potency, µM, hits mostly inhibitors. 15-hydroxyprostaglandin dehydrogenase [NAD(+)] (Homo sapiens), P15428. 4.3% of 150,000 active. purified HPGD, NADH fluorescence kinetic, PGE2 substrate
Target sequence (P15428 whole entry, looked up): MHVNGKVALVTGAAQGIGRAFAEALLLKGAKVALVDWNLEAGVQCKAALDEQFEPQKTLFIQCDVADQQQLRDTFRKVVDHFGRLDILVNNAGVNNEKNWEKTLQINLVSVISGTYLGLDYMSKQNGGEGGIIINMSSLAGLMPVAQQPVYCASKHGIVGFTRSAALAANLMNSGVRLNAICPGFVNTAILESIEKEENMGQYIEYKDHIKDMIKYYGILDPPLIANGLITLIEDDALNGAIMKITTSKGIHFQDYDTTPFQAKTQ
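20 nM HPGD preincubated 15 min at room temperature with compound in 50 mM Tris-HCl pH 8, 0.01% Tween 20. Started with 1 mM NAD+ and 30 uM prostaglandin E2; NADH fluorescence (360/450 nm) read 5 times over 30-s intervals, last minus first.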
ALDH1A1 block – qHTS Assay for Inhibitors of Aldehyde Dehydrogenase 1 (ALDH1A1); 7.3% of 220,000 active; Purified ALDH1A1, NADH fluorescence, propionaldehyde substrate; AID 1030, 2008; Aldehyde dehydrogenase 1A1 (Homo sapiens), P00352; Potency, µM (series often up to 75.3 µM), actives largely listed as inhibitors
PNC inhibitor – High Content Assay for Compounds that inhibit the Assembly of the Perinucleolar Compartment. 3.1% of 140,000 active. activity change (PNC), negative = inhibition, % at 10 µM. PC3M PTB-GFP, PNC prevalence imaging, 16 h; stronger effect = lower value;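 active = readout at or below -70, meaning at least 70% loss of cells showing the perinucleolar compartment, a nuclear body marking cancer cells; inconclusive = readout between -30 and a set limit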
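Read-out is percentage of cells bearing a perinucleolar compartment, from automated 20x imaging of fixed, Hoechst-stained PC3M PTB-GFP cells. Cells were seeded 4 h, then exposed 16 h to compound (23 nl of library stock) in duplicate plates.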
Large screens that a line does not name were inactive; ! = a repeat was not active. Unless noted, calls follow the shape of the dose curve; as a rule, active = well fitted inhibition curve with a large enough effect (not every such curve was filed as active); inconclusive = small, poorly fitted or top-dose-only effect, or another doubt; inactive = no such curve, though single readings can be large or run the other way.

CCCCC1(C)OC(=O)C(=Cc2ccc(N(CC)CC)cc2)C(=O)O1 (centres undefined)	HPGD inh 20µM, ALDH1A1 block 0.398µM
O=C(C[n+]1cn(C(F)F)c2ccccc21)c1ccc(OC(F)F)cc1	ALDH1A1 block 9.46µM (no result: HPGD inh, PNC inhibitor)
CCc1sc(C(=O)NC2CCN(C)CC2)cc1Br	PNC inhibitor inconclusive
C/C(N)=C(/C#N)C(=O)CSc1nc2ccccc2n1CC(C)C	none (no result: HPGD inh, PNC inhibitor)
CCOc1ccsc1C(=O)OC	none (no result: HPGD inh, PNC inhibitor)
CCOC(=O)N/N=C1/C[C@@H](O)[C@@H](O)[C@@H]2[C@@H]3C(=O)N(Cc4ccc5c(c4)OCO5)C(=O)[C@H]3CC[C@@H]12	none (no result: HPGD inh, PNC inhibitor)
CC1CCC(NC(=O)CN2C(=O)COc3ccc(S(=O)(=O)N4CCCC4)cc32)CC1 (centres undefined)	none
COc1cc(CN2CCNC(=O)C2CC(=O)NCCC2=CCCCC2)cc(OC)c1 (centres undefined)	ALDH1A1 block 20µM (no result: HPGD inh, PNC inhibitor)
O=C(Cc1ccccc1)NCc1ccc2c(c1)OCO2	HPGD inh 32µM
Nc1nc(-c2ccccc2)cc(N2CCCCC2)n1	PNC inhibitor -106
CCOc1ccc(N=C2NC(=O)S/C2=C\c2ccc(OC)cc2)cc1	none
C=C(CC)C(=O)c1ccc(OCC(=O)O)c(Cl)c1Cl	ALDH1A1 block 14µM!
NC(=S)Nc1ccc(C(F)(F)F)cc1Cl	none (no result: HPGD inh, PNC inhibitor)
CC(=O)Nc1cccc(NC(=O)C2CC(=O)N(c3ccc(C)cc3)C2)c1 (centres undefined)	none
CN=c1scc(-c2ccccc2F)n1/N=C/c1ccc(O)c(O)c1O	ALDH1A1 block 5.6µM (no result: HPGD inh, PNC inhibitor)
COc1ccccc1-c1ccc(=O)n(CC(=O)NCC2CCCO2)n1 (centres undefined)	none (no result: HPGD inh, PNC inhibitor)
Cn1c(N2CCOCC2)nc2c1c(=O)n(Cc1ccc(Cl)c(Cl)c1)c(=O)n2C	PNC inhibitor inconclusive
Cc1cc(=O)cc(C)n1-c1ccc(F)cc1F	none (no result: HPGD inh, PNC inhibitor)
O=C(Nc1ccc(Cl)cc1)Nc1nnc(CSCc2ccc(Cl)cc2)s1	none
CCCOc1cc(C)c(S(=O)(=O)NC2CC(C)(C)NC(C)(C)C2)cc1C	none
O=C(N/N=C/C1C(c2ccccc2)C1(Cl)Cl)c1cccc(Br)c1 (centres undefined)	ALDH1A1 block 11.2µM
O=C(COC(=O)c1ccccc1Br)NCCN1C(=O)CSC1=O	ALDH1A1 block 14.1µM (no result: HPGD inh, PNC inhibitor)
O=C(CC1C(=O)NCCN1Cc1c(F)cccc1Cl)NCCC1=CCCCC1 (centres undefined)	none (no result: HPGD inh, PNC inhibitor)
C=CCN1C(=O)C(CC(=O)NCC)SC1=Nc1ccc(S(N)(=O)=O)cc1 (centres undefined)	none
O=C(Nc1ccccc1)c1ccc(N2CCN(c3ccccn3)CC2)c(S(=O)(=O)N2CCOCC2)c1	HPGD inh inconclusive, ALDH1A1 block 28µM
S=C(c1ccc(-c2ccc(Cl)cc2)o1)N1CCCCC1	ALDH1A1 block inconclusive
COC(=O)C1=C(C)N=C2SCCC(=O)N2C1/C=C/c1ccccc1 (centres undefined)	ALDH1A1 block inconclusive
O=C(NN=C1CCCC1)C1COc2ccccc2O1 (centres undefined)	none (no result: HPGD inh, PNC inhibitor)
CCOc1ccc(NS(=O)(=O)c2ccc(NC(=O)C3CCCO3)cc2)cc1 (centres undefined)	none
CCn1ccnc1CN1CCN(CC(C)C)C(CCO)C1 (centres undefined)	none (no result: HPGD inh, PNC inhibitor)
COc1ccc(CNC(=O)CSc2nnc(Cn3nnc4ccccc43)n2C)cc1	none
COc1ccc(C(=O)NC(=S)Nc2ccc3oc(=O)ccc3c2)cc1	none
CC(C)CNC(=S)Nc1ccc(Oc2ccccc2)cc1	ALDH1A1 block inconclusive (no result: HPGD inh)
Cc1ccc(-c2c(C(=O)N3CCOCC3)oc(=O)c3ccccc23)cc1	ALDH1A1 block 1.6µM, PNC inhibitor inconclusive
CC1=NN(C(C#N)c2ccccc2C)C(C)(C)C1 (centres undefined)	none (no result: HPGD inh, PNC inhibitor)
CCOc1ccc(NC(=O)CC2C(=O)N(C)C(=S)N2CCCc2ccccc2)cc1 (centres undefined)	ALDH1A1 block inconclusive, PNC inhibitor inconclusive
Cc1cc(C)n(-c2ccc(C(=O)OCC(=O)Nc3ccc(S(=O)(=O)N4CCOCC4)cc3)cc2)n1	PNC inhibitor -87
Cc1cccc(NC(=O)CSc2nc(N)c(NC(=O)c3cccs3)c(=O)[nH]2)c1C	none
CCN(CC)c1ccc(C=C2C(=O)OC3(CCCCC3)OC2=O)cc1	ALDH1A1 block 0.178µM (no result: HPGD inh, PNC inhibitor)
Cc1occc1C(=O)NNC(=O)NC12CC3CC(CC(C3)C1)C2	none
COc1ccc(CN2C3CCCC2CC(NC(=O)Nc2ccccc2C)C3)cc1 (centres undefined)	PNC inhibitor -100
FC(F)(F)c1ccc(C2[C@H]3CN(Cc4cccnc4)[C@H](c4ccccc4)C34CC2(c2ccccc2)C4)cc1 (some centres undefined)	none (no result: PNC inhibitor)
CCCCCC1CC(CC(=O)Nc2nncs2)C(=O)O1 (centres undefined)	PNC inhibitor -100
Cc1cc(C(C)(C)C)cc(S(=O)(=O)Nc2ccc(O)c(C(=O)O)c2)c1C	HPGD inh inconclusive, ALDH1A1 block 4µM
CCC/C=C(\CCC)C(NS(=O)(=O)c1ccccc1)c1ccc(C(F)(F)F)cc1 (centres undefined)	none (no result: PNC inhibitor)
COc1ccc(CSc2nnc3n(C)c(=O)c4c5c(sc4n23)CCCC5)cc1	none (no result: HPGD inh)
CCOC(=O)N1CCC2(CC1)C(C#N)=C(N)Oc1c2c(C)nn1-c1cccc(Cl)c1	ALDH1A1 block 13µM
Cc1cccc(/N=C/c2c(O)n(Cc3ccc4c(c3)OCO4)c(=O)c3ccccc23)n1	none (no result: HPGD inh, PNC inhibitor)
Cc1cc(SCC(=O)O)nc2ccccc12	none (no result: HPGD inh, PNC inhibitor)
O=C(CC1(O)C(=O)Nc2ccccc21)c1cccc(Br)c1 (centres undefined)	none
CN(C)S(=O)(=O)c1ccc2c(c1)c(=O)c(C(=O)NCCCN1CCCCCC1)cn2C	ALDH1A1 block 15µM
NC(=O)CCCCC(N)=O	none (no result: PNC inhibitor)
O=C(NNC(=S)NC(=O)c1cccnc1)c1ccccc1	none
Cc1cc(C)nc(SCc2ccc(C(=O)N/N=C/c3ccco3)cc2)n1	none (no result: HPGD inh, PNC inhibitor)
C#CCOCCOCCOCCNc1nc(N2CCOCC2)nc(N2CCN(C(=O)Cn3cc(CC(C)O)nn3)CC2)n1 (centres undefined)	none
Cc1ccc(C(=O)NCc2ccco2)cc1Br	ALDH1A1 block inconclusive
COc1ccc(Cl)cc1N(CC(=O)Nc1ccccc1SC)S(C)(=O)=O	none
ONC(=Nc1cccc(C(F)(F)F)c1)c1cccnc1	none (no result: HPGD inh, PNC inhibitor)
C=CCN1C(c2ccc(OCC)cc2)=CS/C1=C(\C#N)c1nnc2n1CCCCC2	HPGD inh 28.2µM, ALDH1A1 block 14.1µM, PNC inhibitor inconclusive
COC1CCCCC1NS(=O)(=O)c1ccc(Cl)cc1 (centres undefined)	PNC inhibitor inconclusive
COCCC(=O)N1CCCC(CNS(=O)(=O)c2ccc(OC)cc2)C1 (centres undefined)	none (no result: HPGD inh, PNC inhibitor)
O=C(NNc1c(Cl)cccc1Cl)c1cccs1	ALDH1A1 block 25µM (no result: HPGD inh, PNC inhibitor)
CCC(CO)NC(=O)c1ccc(-c2nn(C)c(=O)c3ccccc23)cc1 (centres undefined)	HPGD inh 32µM
Cc1ccc(/C([O-])=C(/C(=S)Nc2ccc(SC(F)F)cc2)[n+]2ccccc2)cc1[N+](=O)[O-]	ALDH1A1 block 4.5µM (no result: HPGD inh, PNC inhibitor)
CCc1ccc(CC(=S)N2CCOCC2)cc1	none (no result: HPGD inh, PNC inhibitor)
C#CCN1C(=O)C(O)(CC(=O)/C=C/c2ccco2)c2ccccc21 (centres undefined)	ALDH1A1 block 1.58µM (no result: HPGD inh, PNC inhibitor)
